Reference: PubChem BioAssay AID493066 (National Center for Advancing Translational Sciences (NCATS), 2011)
Inconclusive results are not listed. Activity calls are given as the source filed them. Calls come from the whole dose curve; as a rule, active = well fitted cell-killing curve with a large enough effect; inconclusive = small, poorly fitted or top-dose-only effect; inactive = flat fitted curve, though single readings scatter.

Test: HBEC Cell Viability Secondary Assay for qHTS Assay for Epigenetic Modulators
Conditions: HBEC normal bronchial cells viability, ATP luminescence, 72 h; series mostly up to 46.1 µM
From the text: NIH Molecular Libraries Screening Centers Network [MLSCN] NIH Chemical Genomics Center [NCGC] MLSCN Grant: 1 X01 MH079860-01 Assay Provider: Elisabeth D. Martinez, University of Texas SW Medical Center NCGC Assay Overview: This secondary assay characterizes selected actives identified in the qHTS of the Locus Derepression (LDR) assay (PubChem AID 1865). The LDR assay detects the derepression of a GFP reporter that is stably integrated in a region of the genome of murine c127i mammary cells that is presumably silenced. Compounds that cause derepression of the locus to express GFP are identified by enumerating GFP positive cells using a laser-scanning microplate cytometer. Selected LDR actives were assayed for killing of HBEC, a patient-derived normal bronchial epithelial line matched to HCC4017 (Pubchem AID XXX), a nonsmall cell lung carcinoma line from the same patient. The HBEC line assays the cytoxicity of test compounds on normal lung cells. Cell viability was measured using a luminescence-based detection reagent that measures cellular ATP levels.
NCGC Assay Protocol Summary HBEC cells were seeded at 125 cells/5 uL/well in white, solid bottom, 1536 well plates (Greiner). After 16-hour incubation at 37deg C and 5% CO2, 23 nL of compound were transferred into the assay plate via a pin tool. Plates were incubated 72 hours at 37deg C and 5% CO2, then 3.5 uL/well CellTiter-Glo(R) (Promega) detection reagent was added, plates were incubated at ambient temperature for 10 minutes and luminescence was measured by a ViewLux (Perkin Elmer) reader. For further details, see Johnson, RL, Huang, W, Jadhav, A, Austin, CP, Inglese, J, Martinez, ED (2008). A quantitative high-throughput screen identifies potential epigenetic modulators of gene expression. Anal Biochem 375: 237-48. […]

Row | Structure (SMILES) | Potency
1 | COc1ccccc1OCC(=O)N/N=C/C=C/c1ccc([N+](=O)[O-])o1 | 9.96 µM (active)
2 | O=C(CSc1cccc[n+]1[O-])c1ccccc1Br | inactive
3 | O=C(N/N=C/c1ccccn1)c1cc(-c2ccc(Cl)cc2)nc2ccccc12 | 7.05 µM (active)
4 | Cc1ccc(C(C)C)c(OCc2ccc(C(=O)N/N=C/c3cccc(O)c3O)cc2)c1 | 14.1 µM (active)
5 | O=[N+]([O-])/C(C=Nc1ccccc1O)=C\Nc1ccccc1O | 28.1 µM (active)
6 | C(=N\Nc1nc(-c2ccccn2)nc2ccccc12)/c1ccccc1 | 3.15 µM (active)
7 | COc1nc(Nc2nc3ccccc3c(=O)[nH]2)nc2ccc(C)cc12 | 3.15 µM (active)
8 | COc1ccc2c(C)cc(SCC(=O)N(C)C3CCS(=O)(=O)C3)nc2c1 (stereo unspecified) | inactive
9 | CCN(CC)CCCNC(=O)CSc1c2c(nc3cc(Cl)ccc13)CCCC2 | 19.9 µM (active)
10 | CN(C)S(=O)(=O)c1cccc(NC(=S)N/N=C/c2ccco2)c1 | inactive
11 | O=C1C=C(Nc2ccc(Cl)cc2)C(=O)N1c1ccc(Cl)cc1 | inactive
12 | NC(=S)N/N=C/c1ncc(C(F)(F)F)cc1Cl | 6.28 µM (active)
13 | COc1ccc2c(C)nc(Nc3nc(-c4ccccc4)cc(=O)[nH]3)nc2c1 | 8.88 µM (active)
14 | Cc1ccc(/C=[N+](\[O-])c2ccc(N(C)C)cc2)c2nsnc12 | 9.96 µM (active)
15 | CCOn1c(=O)c[n+]([O-])c2ccccc21 | inactive
16 | N=c1n(CC(=O)c2ccc([N+](=O)[O-])cc2)c2ccccc2n1Cc1ccccc1Cl | 11.2 µM (active)

Row | Structure (SMILES) | Potency
17 | CCc1nnc(NC(=O)c2cccc(C(=O)Nc3nnc(CC)s3)n2)s1 | 0.705 µM (active)
18 | CC1=C/C(=N\NC(=S)Nc2cccnc2)CC(C)(C)C1 | 9.96 µM (active)
19 | CCOc1ccc(NC(=O)c2nc(S(=O)(=O)Cc3ccccc3F)ncc2Cl)cc1 | 2.23 µM (active)
20 | CCCC(=O)N1CCN(c2ccc(NC(=O)c3ccc([N+](=O)[O-])o3)cc2Cl)CC1 | 0.705 µM (active)
21 | O=C(NN1C(=O)c2ccccc2NC1c1ccc([N+](=O)[O-])o1)c1ccc([N+](=O)[O-])cc1 (stereo unspecified) | 3.97 µM (active)
22 | CC1=NN(c2nc3ccccc3[nH]2)C(=O)C1Cc1ccccc1 (stereo unspecified) | 7.05 µM (active)
23 | C/C=C/c1ccc(OCC(=O)OCC(=O)NC2CC2)c(OC)c1 | inactive
24 | COCCNC(=S)N/N=C(\C)c1ccccc1O | inactive
25 | CCC(=O)N1CCN(c2ccc(NC(=O)c3ccc([N+](=O)[O-])o3)cc2Cl)CC1 | 0.705 µM (active)
26 | COc1cccc(N2CCN(S(=O)(=O)c3ccc(-n4cnnn4)cc3)CC2)c1 | inactive
27 | COc1ccc(C(=O)/C=C/Sc2nc3ccccc3o2)cc1 | 3.15 µM (active)
28 | S=C(Nc1ccccc1)c1ccccn1 | inactive
29 | COc1ccc(NC(=O)CSc2nc3c(oc4ccccc43)c(=O)n2Cc2ccco2)cc1Cl | 7.05 µM (active)
30 | CCCCOC(=O)Cn1c2ccc(OC)cc2c2nc3ccccc3nc21 | 14.1 µM (active)
31 | COc1cccc(/C=N/Nc2nc(Nc3ccccc3)nc(-n3nc(C)cc3C)n2)c1O | 11.2 µM (active)
